Measurements published in PubChem BioAssay AID651707 (NMMLSC, 2012).
Hit rate of the full screen: of about 2,300 compounds, about 170 (7.4%) were called active.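 How the source made its calls: active means over 5% cells positive for green fluorescent reporter, or over 2% positive for both it and APC stain; inactive means the rest, inconclusive results apart.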 A selection follows.

Test: intrinsic compound fluorescence in ER-HoxA9 progenitors, confirmation, artefact control for AML myeloid differentiation project, cell-based, flow cytometry, GFP/APC, Cherry Pick01 (AID 651707);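 on double positive: share of cells both GFP positive and bound by Mac1 APC antibody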;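 on fluorescence response: range taken on the double positive population between DMSO and positive control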
Settings: no estrogen, GFP autofluorescence flow cytometry, stronger effect = higher value; double positive: measured here: double positive GFP/APC population; fluorescence response: vehicle wells 0%, positive control 100%

Structure (SMILES)	fluorescence response	double positive
N#CC1=C(N)Oc2c(sc3ccccc23)C1c1ccco1 (centres undefined)	0% (inactive)	–
O=C(Nc1cccc(-c2nc3ncccc3o2)c1)c1ccco1	0.2% (inactive)	–
Nc1nc(Nc2ccccc2F)nc(NC2CCCCC2)c1[N+](=O)[O-]	0% (inactive)	–
Cc1ccc(Nc2cc(C)nc3c(C)ccc([N+](=O)[O-])c23)cc1	6.7% (active)	–
COc1cc(N=Cc2c(O)[nH]c3ccccc23)cc(OC)c1OC	0% (inactive)	–
O=S(=O)(c1ccc(Br)cc1)c1nc(-c2ccccc2)oc1NCc1cccnc1	1.5% (inactive)	–
CC#CC[N+](C)(C)CCCCCC	0% (inactive)	–
COc1ccc(S(=O)(=O)N2CCC(C(=O)N3CCc4ccccc4C3)CC2)cc1OC	0% (inactive)	–
Nc1ccc2nc3c(=O)[nH]c(=S)[nH]c3nc2c1	0% (inactive)	–
O=C(Cn1cc(-c2nnnn2-c2ccc(Cl)cc2)c(=O)c2ccccc21)c1ccccc1	0% (inactive)	–
O=C(NCCN=C1NS(=O)(=O)c2ccccc21)c1ccc(S(=O)(=O)N2CCOCC2)cc1	4.3% (inactive)	–
O=C(Nc1ccccc1N1CCN(c2ccccc2)CC1)c1cccc(F)c1	0% (inactive)	–
CCN(CC)c1ccc(/C=N/NC(=O)CNC(=O)c2cccs2)cc1	0% (inactive)	–
CCOC(=O)c1c(-c2ccccc2)oc2ccc(OCC(=O)NN)cc12	0% (inactive)	–
CC(C)c1nc2ccc(C(=O)O)cc2[nH]1	0.4% (inactive)	0.4%
COc1ccc2nc(N3CCN(C(=O)c4ccc([N+](=O)[O-])o4)CC3)sc2c1	0% (inactive)	–
COc1ccccc1CNC(=O)c1cc(-c2cc(Cl)ccc2C)n[nH]1	0% (inactive)	–
O=C(CN(c1ccccc1)S(=O)(=O)c1ccc(Cl)cc1)Nc1ccccc1C(=O)N1CCCC1	0% (inactive)	–
COc1ccc(C2CC(c3cccc(OC)c3)=NN2c2ccc(S(N)(=O)=O)cc2)cc1 (centres undefined)	0.5% (inactive)	–
CC(CNc1ccc([N+](=O)[O-])cc1)NC(=O)c1ccccc1Br (centres undefined)	0.4% (inactive)	–
CCc1c(C)sc(NC(=O)c2cccs2)c1C(N)=O	0% (inactive)	–
Cc1ccc2nc(-c3ccccn3)cc(C(=O)Nc3ccc4c(c3)OCO4)c2c1	0% (inactive)	–

Structure (SMILES)	fluorescence response	double positive
CNC[C@H]1Oc2c(NC(=O)C3CCCCC3)cccc2C(=O)N([C@H](C)CO)C[C@@H]1C	0% (inactive)	–
CC1CCCC(NC(=O)CN2CCN(Cc3ccc(Cl)cc3)C2=O)C1C (centres undefined)	0% (inactive)	–
COc1ccc(-c2nnc(SCC(=O)c3cccs3)o2)c(OC)c1	3.4% (inactive)	–
Cc1ccc(-c2nc(C#N)c(NCCCn3ccnc3)o2)cc1	0.3% (inactive)	–
Clc1ccc(-c2nnc(SCc3nc4ccccc4s3)o2)cc1	0% (inactive)	–
CC(C)CNC(=O)COC(=O)/C=C/c1ccccc1[N+](=O)[O-]	0% (inactive)	–
O[C@H]1CN(Cc2cccs2)[C@@H](c2ccc(Cl)cc2)C[C@@H]1n1cc(C2CC2)nn1	0% (inactive)	–
Cc1nn(-c2ncccn2)c2c1C(=O)CC(C)(C)C2Br (centres undefined)	0% (inactive)	–
COc1ccccc1N1CCN(C(=O)c2cc(-c3ccc(Br)cc3)on2)CC1	0.3% (inactive)	–
Cc1cc(C)c(-c2csc(NC(=O)CCCc3nc4ccccc4c(=O)[nH]3)n2)c(C)c1	2.2% (inactive)	–
Cc1ccc(C(=O)NC2CCCC(C)C2C)cc1S(=O)(=O)N1CCCCC1 (centres undefined)	0% (inactive)	–
Cc1cc(C)c(S(=O)(=O)NCC2CCC(C(=O)NCc3ccc4c(c3)OCO4)CC2)c(C)c1 (centres undefined)	0.2% (inactive)	–
O=c1oc2ccccc2cc1-c1csc(Nc2ccc(O)cc2)n1	55.3% (active)	–
CC(C)CC(COCc1ccc(Cl)cc1)N1CCN(C(=O)c2ccc(C(F)(F)F)cc2)CCC1=O (centres undefined)	0% (inactive)	–
CN1OC(COC(=O)c2ccc(Cl)cc2)CC1c1ccccc1 (centres undefined)	0.3% (inactive)	–
COCCCn1c(=O)/c(=C/c2ccccc2OC(C)C)s/c1=C(\C#N)C(=O)Nc1ccc(C(=O)O)cc1	0% (inactive)	–
Cc1cccc(-n2c(SCC(=O)Nc3cccc(S(=O)(=O)NC4=NCCCCC4)c3)nc3ccccc3c2=O)c1C	0% (inactive)	–
CN(C(=O)c1cccc([N+](=O)[O-])c1)c1ccccc1C(=O)NCc1ccccc1	0.4% (inactive)	–
CCC1CCCCN1CCCNC(=O)Cn1nc(-c2ccccc2)ccc1=O (centres undefined)	0% (inactive)	–
COc1ccc(C(=O)N(Cc2ccccc2)c2ccc(C)cc2)cc1S(=O)(=O)N1CCOCC1	1.5% (inactive)	–
Cn1c2ccccc2c2cc(/C=C(\NC(=O)c3ccccc3)C(=O)NCC(=O)O)ccc21	0% (inactive)	–
